PubChem BioAssay AID1159580 (chemical genetic matrix, 2015)
Among all 5,500 compounds or so, about 2,000 (36%) were called active. Another 18% or so got no clear call; they are omitted. Cut-off read from the data, not from the text of the source: active = normalized growth mostly below about 0.91 (no sharp cut-off); inconclusive = no clear call, values can overlap the other calls; inactive = mostly above about 0.92. This is one part of the list.

Test: chemical genetic growth profiling, strain panel (AID 1159580);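 note: tested at 20 µM; growth read once vehicle control cultures reached saturation at 30 °C; 1 = growth at the plate median or of vehicle wells; lower values mean less growth of the strain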
Details: S. cerevisiae deletion strains, growth OD

Measured: normalized growth

CC(C)OC(=O)Nc1cc(Cl)cc(Cl)c1
inactive: locus YAR019C, strain CDC15, stronger effect = lower value 0.971 | locus YBL105C, strain PKC1, stronger effect = lower value 0.97 | locus YBR135W, strain CKS1, stronger effect = lower value 0.964 | locus YBR136W, strain MEC1, stronger effect = lower value 0.986 | locus YBR160W, strain CDC28, stronger effect = lower value 0.981 | locus YDL017W, strain CDC7, stronger effect = lower value 0.974 | locus YDL028C, strain MPS1, stronger effect = lower value 0.996 | locus YDL101C, strain DUN1, stronger effect = lower value 0.972 | locus YDL108W, strain KIN28, stronger effect = lower value 0.98 | locus YDL132W, strain cdc53, stronger effect = lower value 0.953 | locus YDL214C, strain PRR2, stronger effect = lower value 0.864 | locus YDR052C, strain DBF4, stronger effect = lower value 0.993 | locus YDR054C, strain cdc34, stronger effect = lower value 0.939 | locus YDR226W, strain ADK1, stronger effect = lower value 0.982 | locus YDR477W, strain SNF1, stronger effect = lower value 0.873 | locus YER123W, strain YCK3, stronger effect = lower value 0.845 | locus YER133W, strain GLC7, stronger effect = lower value 0.764 | locus YFL009W, strain cdc4, stronger effect = lower value 0.96 | locus YFL029C, strain CAK1, stronger effect = lower value 0.972 | locus YFR003C, strain YPI1, stronger effect = lower value 0.972 | locus YFR019W, strain FAB1, stronger effect = lower value 0.966 | locus YFR028C, strain CDC14, stronger effect = lower value 0.985 | locus YGR040W, strain KSS1, stronger effect = lower value 0.838 | locus YGR052W, strain FMP48, stronger effect = lower value 0.822 | locus YGR092W, strain DBF2, stronger effect = lower value 0.765 | locus YHR079C, strain IRE1, stronger effect = lower value 0.754 | locus YHR082C, strain KSP1, stronger effect = lower value 0.988 | locus YHR205W, strain SCH9, stronger effect = lower value 0.777 | locus YIL147C, strain SLN1, stronger effect = lower value 0.987 | locus YJL095W, strain BCK1, stronger effect = lower value 0.716 | locus YJL128C, strain PBS2, stronger effect = lower value 0.899 | locus YJL157C, strain FAR1, stronger effect = lower value 0.902 | locus YJR016C, strain ILV3, stronger effect = lower value 0.957 | locus YJR066W, strain TOR1 (second series), stronger effect = lower value 0.883 | locus YJR066W, strain TOR1, stronger effect = lower value 0.99 | locus YKL048C, strain ELM1, stronger effect = lower value 0.864 | locus YKL067W, strain YNK1, stronger effect = lower value 0.857 | locus YKL101W, strain HSL1, stronger effect = lower value 0.888 | locus YKL193C, strain SDS22, stronger effect = lower value 0.97 | locus YKL203C, strain TOR2, stronger effect = lower value 0.944 | locus YLR133W, strain CKI1, stronger effect = lower value 0.915 | locus YLR403W, strain SFP1, stronger effect = lower value 0.853 | locus YML070W, strain DAK1, stronger effect = lower value 0.848 | locus YMR001C, strain CDC5, stronger effect = lower value 0.985 | locus YMR205C, strain PFK2 (second series), stronger effect = lower value 0.898 | locus YMR277W, strain FCP1, stronger effect = lower value 0.939 | locus YNL006W, strain LST8, stronger effect = lower value 0.968 | locus YNL020C, strain ARK1, stronger effect = lower value 0.9 | locus YNL161W, strain CBK1, stronger effect = lower value 0.969 | locus YNL183C, strain NPR1, stronger effect = lower value 0.707 | locus YNL207W, strain RIO2, stronger effect = lower value 0.975 | locus YNL222W, strain SSU72, stronger effect = lower value 0.978 | locus YNL307C, strain MCK1 (second series), stronger effect = lower value 0.868 | locus YOL078W, strain AVO1, stronger effect = lower value 0.974 | locus YOL136C, strain PFK27, stronger effect = lower value 0.849 | locus YOR061W, strain CKA2, stronger effect = lower value 0.875 | locus YOR119C, strain RIO1, stronger effect = lower value 0.85 | locus YOR231W, strain MKK1, stronger effect = lower value 0.729 | locus YOR329C, strain SCD5, stronger effect = lower value 0.976 | locus YPL031C, strain PHO85, stronger effect = lower value 0.756 | locus YPL153C, strain RAD53, stronger effect = lower value 0.8 | locus YPL204W, strain HRR25, stronger effect = lower value 0.791 | locus YPL209C, strain IPL1, stronger effect = lower value 0.973 | locus YPR025C, strain CCL1, stronger effect = lower value 0.978 | locus YPR106W, strain ISR1, stronger effect = lower value 0.959 | locus YPR111W, strain DBF20, stronger effect = lower value 0.948 | strain NNK1, stronger effect = lower value 0.963 | strain TSCII, stronger effect = lower value 0.967
active: locus YLR113W, strain HOG1, stronger effect = lower value 0.479 | locus YPL256C, strain CLN2, stronger effect = lower value 0.682
